SIAE primary – inhibitors of human sialic acid acetylesterase SIAE; 0.69% of 370,000 active; inhibition, % at 9.66 µM; SIAE FP-Rh probe binding, fluorescence polarization; Q9HAT2;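 active = inhibition above a cutoff: mean of compounds within the control limits plus 3 SD of those, cut at about 17% in these data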;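 note: 0% = plate median of compound wells and 100% = probe without SIAE protein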
PAD4 inh – PAD4 (human) enzyme inhibition; inhibition, % at 6.36 µM; recombinant PAD4, RCA probe fluorescence polarization; AID 485272; 0.41% of 330,000 active;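 active = percent inhibition above a cutoff equal to the mean of all tested compounds plus 3 SD, cut at about 15% in these data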;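 note: 0% = PAD4 with RCA probe and DMSO and 100% = probe without PAD4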
Target sequence (Q9UM07 whole entry, looked up): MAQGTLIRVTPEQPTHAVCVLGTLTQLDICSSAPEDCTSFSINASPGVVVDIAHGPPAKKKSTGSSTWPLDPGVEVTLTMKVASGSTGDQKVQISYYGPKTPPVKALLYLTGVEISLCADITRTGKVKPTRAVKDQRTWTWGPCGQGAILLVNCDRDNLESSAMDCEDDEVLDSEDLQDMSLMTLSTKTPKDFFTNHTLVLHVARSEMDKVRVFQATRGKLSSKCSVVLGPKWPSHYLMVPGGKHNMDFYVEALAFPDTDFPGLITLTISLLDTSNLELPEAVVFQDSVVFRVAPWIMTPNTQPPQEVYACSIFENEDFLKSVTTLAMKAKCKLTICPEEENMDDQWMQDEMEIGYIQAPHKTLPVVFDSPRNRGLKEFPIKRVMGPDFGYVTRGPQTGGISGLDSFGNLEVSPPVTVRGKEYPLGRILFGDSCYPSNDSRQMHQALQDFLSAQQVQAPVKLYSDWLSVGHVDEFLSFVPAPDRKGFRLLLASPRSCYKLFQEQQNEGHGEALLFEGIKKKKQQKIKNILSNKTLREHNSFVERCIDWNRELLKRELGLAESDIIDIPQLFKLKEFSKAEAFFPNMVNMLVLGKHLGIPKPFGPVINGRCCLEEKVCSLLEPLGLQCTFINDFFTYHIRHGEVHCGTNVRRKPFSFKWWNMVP
PME-1 inh – blocks human protein phosphatase methylesterase 1; AID 2130; recombinant PME-1, FP-Rh probe fluorescence polarization; inhibition, % at 5.9 µM; Q9Y570; 0.53% of 320,000 active;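 active = inhibition above the campaign mean of all compounds plus 3 SD, cut at about 26% in these data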;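 note: competitive labeling of PME-1 active site by serine hydrolase directed probe; 0% = PME-1 with DMSO and 100% = wells lacking PME-1 enzyme; inhibitors block probe labeling so polarization falls and inhibition rises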
Fam108B counter – blocks mouse Fam108B hydrolase in RBBP9 counter-screen | recombinant Fam108B, FP-Rh probe fluorescence polarization | inhibition, % at 9.51 µM | 0.33% of 300,000 active;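 active = inhibition above the screen mean inhibition plus 3 SD, computed separately per campaign, cut at about 18% in these data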;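 note: inhibitors lower polarization as less probe binds the enzyme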
PRMT1 FP inh – PRMT1 (human) inhibition, primary screen; inhibition, % at 2.79 µM; Q99873; recombinant PRMT1, activity-based probe fluorescence polarization; 1.3% of 370,000 active;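 active = inhibition above about 21% made by adding two undisclosed values, limit read from the data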
TCR CD3 inh – inhibitors of human TCR-CD3 interaction. TAMRA-labeled TCR probe fluorescence, biochemical. inhibition, % at 9.4 µM. 0.37% of 360,000 active. AID 651800; in the data active = inhibition above about 19%;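 note: recombinant mutant TCR 2C K166C tagged with TAMRA read by polarization; 0% = receptor in buffer alone and 100% = receptor with positive control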
PRMT1 confirm – PRMT1 (human) inhibition, FP confirmation; 42% of 3,300 active; AID 687036; shares compounds with PRMT1 FP inh; recombinant His-PRMT1, activity-based probe fluorescence polarization; inhibition, % at 2.79 µM;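 active = mean inhibition across replicates above the hit cutoff derived for the earlier primary screen, cut at about 22% in these data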
The depositor's hits bear a star. An excerpt weighted towards active compounds, which were near 2.6% of everything screened.

What do the screens show for `N#CCc1c(C#N)c(N)nc(N2CCOCC2)c1C#N`?
SIAE primary: -2; PAD4 inh: -2; PME-1 inh: -1; Fam108B counter: -2; PRMT1 FP inh: 38*; TCR CD3 inh: 0; PRMT1 confirm: -2

Results for CCOC(=O)c1c(NS(=O)(=O)Cc2ccccc2)sc2c1CCCC2 ?
SIAE primary: 15; PAD4 inh: 0; PME-1 inh: 1; Fam108B counter: -4; PRMT1 FP inh: 4; TCR CD3 inh: 4

Results for CCCCc1c(O)nc(SCC(=O)NC(C)(C)C)n(-c2ccccc2C)c1=O ?
SIAE primary: 9; PAD4 inh: 2; PME-1 inh: 0; Fam108B counter: 4; PRMT1 FP inh: 27*; TCR CD3 inh: -2; PRMT1 confirm: 6

Results for COc1ccc2[nH]c(=O)c(CNc3ccccc3)cc2c1 ?
SIAE primary: 7; PAD4 inh: 0; PME-1 inh: 2; Fam108B counter: 0; PRMT1 FP inh: 25*; TCR CD3 inh: -6; PRMT1 confirm: 1

Results for CCOC(=O)C1CCCN(C2CC(=O)N(c3ccc(NC(C)=O)cc3)C2=O)C1 (centres undefined) ?
SIAE primary: -6; PAD4 inh: 2; PME-1 inh: 0; Fam108B counter: 5; PRMT1 FP inh: 37*; TCR CD3 inh: -7; PRMT1 confirm: 1

What do the screens show for `COc1ccc2cc(C3CC(c4ccco4)=NN3S(C)(=O)=O)c(Cl)nc2c1` (centres undefined)?
SIAE primary: -3; PAD4 inh: -1; PME-1 inh: 0; Fam108B counter: 2; PRMT1 FP inh: 25*; TCR CD3 inh: 2; PRMT1 confirm: 10

Results for COc1ccc(S[C@]2(C(=O)N(C)C)CC(=O)N(c3ccc(Cl)cc3)[C@@H]2c2ccc(OC)cc2)cc1 ?
SIAE primary: 0; PRMT1 FP inh: -2

What do the screens show for `Cc1c(C(=O)Nc2ccc(Nc3ccccc3)cc2)cccc1[N+](=O)[O-]`?
SIAE primary: 8; PAD4 inh: -6; PME-1 inh: 4; Fam108B counter: -5; PRMT1 FP inh: -1; TCR CD3 inh: 1

How did COc1ccc(C(=O)NC(=S)NC2CCSC2=O)cc1 (centres undefined) do in these assays?
SIAE primary: 7; PAD4 inh: -1; PME-1 inh: 2; Fam108B counter: 0; PRMT1 FP inh: 29*; TCR CD3 inh: 7; PRMT1 confirm: 7

How did COC(=O)[C@]12C[C@H](CC(=O)NCc3ccc(C)o3)C(=O)N(Cc3ccco3)C1=C[C@H](C(C)C)O[C@@H]2C1CC1 do in these assays?
SIAE primary: 4; PRMT1 FP inh: 0

How did COc1cc(/C=N/NC(=O)c2ccc(Cn3cc([N+](=O)[O-])cn3)o2)cc(Br)c1O do in these assays?
SIAE primary: 5; PAD4 inh: -8; PME-1 inh: 0; Fam108B counter: 0; PRMT1 FP inh: 2; TCR CD3 inh: 10

Results for Nc1ncc(N=Nc2cc(C(=O)O)ccc2Cl)s1 ?
SIAE primary: -3; PAD4 inh: -14; PME-1 inh: -3; Fam108B counter: 14; PRMT1 FP inh: 26*; TCR CD3 inh: 4; PRMT1 confirm: 29*

Results for COC(=O)c1c(-c2ccc(C)cc2)csc1NC(=O)c1c(-c2ccccc2)noc1C ?
SIAE primary: -7; PAD4 inh: 5; PME-1 inh: 2; Fam108B counter: -3; PRMT1 FP inh: -2; TCR CD3 inh: 5

How did CCOc1ccc(C(=O)CC(Sc2ccc(C)cc2)C(=O)O)cc1 (centres undefined) do in these assays?
SIAE primary: 5; PAD4 inh: -4; PME-1 inh: 0; Fam108B counter: -1; PRMT1 FP inh: 29*; TCR CD3 inh: 5; PRMT1 confirm: 54*

How did C=CCn1c(SCC(C)=O)nc2scc(-c3ccco3)c2c1=O do in these assays?
SIAE primary: -9; PAD4 inh: -9; PME-1 inh: -2; Fam108B counter: -3; PRMT1 FP inh: 49*; TCR CD3 inh: -1; PRMT1 confirm: 22*

What do the screens show for `Cc1nc(C/C(=N\N)c2ccc(O)cc2O)cs1`?
SIAE primary: -3; PAD4 inh: -3; PME-1 inh: 6; Fam108B counter: -1; PRMT1 FP inh: 7; TCR CD3 inh: 2

How did Cc1ccc(N=c2ssnc2Cl)cc1 do in these assays?
SIAE primary: 2; PAD4 inh: 2; PME-1 inh: 2; Fam108B counter: -1; PRMT1 FP inh: 70*; TCR CD3 inh: 3; PRMT1 confirm: 89*

What do the screens show for `CC1(c2nnnn2C2CCCCC2)CCCC(=O)N1CCc1ccc(O)cc1` (centres undefined)?
SIAE primary: 2; PRMT1 FP inh: -1

Results for O=C(O)c1ccccc1SC1CC(=O)N(c2ccccc2)C1=O (centres undefined) ?
SIAE primary: 0; PAD4 inh: 6; PME-1 inh: 2; Fam108B counter: 0; PRMT1 FP inh: 66*; TCR CD3 inh: 0; PRMT1 confirm: 23*

How did COc1ccc(-c2cc(C(=O)OC(C)C(=O)Nc3c(C)n(C)n(-c4ccccc4)c3=O)c3ccccc3n2)cc1 (centres undefined) do in these assays?
SIAE primary: -4; PAD4 inh: -2; PME-1 inh: -5; Fam108B counter: -3; PRMT1 FP inh: -1; TCR CD3 inh: -1

Results for CCn1c(C)cc(/C=C2/NC(=O)N(Cc3ccccc3F)C2=O)c1C ?
SIAE primary: 7; PAD4 inh: -2; PME-1 inh: 4; Fam108B counter: 5; PRMT1 FP inh: 4; TCR CD3 inh: 1

How did COC(=O)[C@]12C[C@H](CC(=O)NCc3ccc(C)o3)C(=O)N(Cc3ccc(Cl)cc3Cl)C1=C[C@H](C(C)(C)C)O[C@@H]2C do in these assays?
SIAE primary: -7; PRMT1 FP inh: 4

Results for CC(=O)c1ccc(Sc2ccccc2N)c([N+](=O)[O-])c1 ?
SIAE primary: 7; PAD4 inh: 3; PME-1 inh: 10; Fam108B counter: 0; PRMT1 FP inh: 2; TCR CD3 inh: -1

What do the screens show for `Fc1cccc(Cl)c1C1Nc2cccc3cccc(c23)N1`?
SIAE primary: 15; PAD4 inh: -2; PME-1 inh: 11; Fam108B counter: 9; PRMT1 FP inh: 33*; TCR CD3 inh: 14; PRMT1 confirm: 27*

Results for O=C(Nc1ccccc1)Nc1nc2ncccn2c1-c1ccc(F)c(F)c1 ?
SIAE primary: 3; PRMT1 FP inh: 4

How did Cc1ccc(/C=C2/NC(=O)N(Cc3ccccc3F)C2=O)o1 do in these assays?
SIAE primary: 9; PAD4 inh: 3; PME-1 inh: 2; Fam108B counter: 2; PRMT1 FP inh: 83*; TCR CD3 inh: -3; PRMT1 confirm: 10

Results for CCOC(=O)[C@]12CCCC=C1N(Cc1ccc(OC)cc1)C(=O)[C@@H]2CC(=O)N1CCSCC1 ?
SIAE primary: -5; PRMT1 FP inh: 0

What do the screens show for `O=c1c(-c2cccc3ccccc23)[n+]([O-])c2ccccc2n1O`?
SIAE primary: 13; PAD4 inh: 0; PME-1 inh: 1; Fam108B counter: 0; PRMT1 FP inh: 25*; TCR CD3 inh: 9; PRMT1 confirm: -1

How did C[C@H]1[C@@H](NC(=O)c2cccc(C(F)(F)F)c2)CC[C@@]23CCCN2C(=O)CCC[C@@H]13 do in these assays?
SIAE primary: 0; PRMT1 FP inh: -1

How did Cc1ccc2cc(CN(C(=O)c3ccco3)c3ccccc3)c(=O)[nH]c2c1 do in these assays?
SIAE primary: -8; PAD4 inh: -4; PME-1 inh: 0; Fam108B counter: 3; PRMT1 FP inh: 53*; TCR CD3 inh: -6; PRMT1 confirm: -6

Bioassay records: PubChem BioAssay, The Scripps Research Institute Molecular Screening Center
